Data reported in ChEMBL document CHEMBL1961873, “Compounds: GSK PKIS; Assays: Nanosyn kinase panel” (2012).

Experiments:
[1] = target: Tyrosine-protein kinase CSK (Homo sapiens) (UniProt P41240); settings: at 1 µM;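 note: each value is an averaged inhibition reading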
[2] = target: T1, Discoidin domain-containing receptor 2 (Homo sapiens) (UniProt Q16832); settings: at 0.1 µM
T1 sequence (whole entry): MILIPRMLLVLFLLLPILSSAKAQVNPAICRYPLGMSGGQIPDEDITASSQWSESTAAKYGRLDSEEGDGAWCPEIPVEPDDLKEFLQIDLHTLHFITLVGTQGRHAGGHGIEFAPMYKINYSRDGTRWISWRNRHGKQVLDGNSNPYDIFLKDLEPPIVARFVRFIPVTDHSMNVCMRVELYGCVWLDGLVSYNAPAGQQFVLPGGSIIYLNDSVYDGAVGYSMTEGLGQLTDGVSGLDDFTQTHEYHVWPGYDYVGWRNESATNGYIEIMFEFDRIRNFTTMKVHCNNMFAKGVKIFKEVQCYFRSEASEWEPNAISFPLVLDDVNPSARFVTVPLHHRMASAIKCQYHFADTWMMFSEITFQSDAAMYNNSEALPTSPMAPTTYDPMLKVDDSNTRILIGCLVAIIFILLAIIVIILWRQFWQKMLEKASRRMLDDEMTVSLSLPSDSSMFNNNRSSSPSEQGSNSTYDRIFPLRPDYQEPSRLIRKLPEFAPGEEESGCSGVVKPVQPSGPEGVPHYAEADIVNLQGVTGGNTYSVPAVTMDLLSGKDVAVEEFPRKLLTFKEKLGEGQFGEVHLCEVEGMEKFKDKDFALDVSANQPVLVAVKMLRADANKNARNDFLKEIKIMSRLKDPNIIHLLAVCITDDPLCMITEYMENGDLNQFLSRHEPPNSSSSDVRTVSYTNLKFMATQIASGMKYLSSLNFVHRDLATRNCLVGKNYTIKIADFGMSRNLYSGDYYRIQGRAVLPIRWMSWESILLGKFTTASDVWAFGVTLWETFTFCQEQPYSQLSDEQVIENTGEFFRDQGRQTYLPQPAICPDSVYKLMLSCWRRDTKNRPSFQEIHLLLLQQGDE

[3] = target: T1, Discoidin domain-containing receptor 2 (Homo sapiens); settings: at 1 µM
[4] = target: Epidermal growth factor receptor (Homo sapiens) (UniProt P00533); settings: at 0.1 µM
[5] = target: Epidermal growth factor receptor (Homo sapiens) (UniProt P00533); settings: at 1 µM
[6] = system: Epidermal growth factor receptor (Homo sapiens), P00533 [L858R]; settings: at 0.1 µM
[7] = system: Epidermal growth factor receptor (Homo sapiens), P00533 [L858R]; settings: at 1 µM
[8] = system: Epidermal growth factor receptor (Homo sapiens), P00533 [L861Q]; settings: at 0.1 µM
[9] = system: Epidermal growth factor receptor (Homo sapiens), P00533 [L861Q]; settings: at 1 µM
[10] = system: Epidermal growth factor receptor (Homo sapiens), P00533 [T790M]; settings: at 0.1 µM
[11] = system: Epidermal growth factor receptor (Homo sapiens), P00533 [T790M]; settings: at 1 µM
[12] = system: Epidermal growth factor receptor (Homo sapiens), P00533 [L858R,T790M]; settings: at 0.1 µM
[13] = system: Epidermal growth factor receptor (Homo sapiens), P00533 [L858R,T790M]; settings: at 1 µM
[14] = target: Ephrin type-A receptor 2 (Homo sapiens) (UniProt P29317); settings: at 0.1 µM
[15] = target: Ephrin type-A receptor 2 (Homo sapiens) (UniProt P29317); settings: at 1 µM
[16] = target: T2, Ephrin type-A receptor 3 (Homo sapiens) (UniProt P29320); settings: at 0.1 µM
T2 sequence (whole entry): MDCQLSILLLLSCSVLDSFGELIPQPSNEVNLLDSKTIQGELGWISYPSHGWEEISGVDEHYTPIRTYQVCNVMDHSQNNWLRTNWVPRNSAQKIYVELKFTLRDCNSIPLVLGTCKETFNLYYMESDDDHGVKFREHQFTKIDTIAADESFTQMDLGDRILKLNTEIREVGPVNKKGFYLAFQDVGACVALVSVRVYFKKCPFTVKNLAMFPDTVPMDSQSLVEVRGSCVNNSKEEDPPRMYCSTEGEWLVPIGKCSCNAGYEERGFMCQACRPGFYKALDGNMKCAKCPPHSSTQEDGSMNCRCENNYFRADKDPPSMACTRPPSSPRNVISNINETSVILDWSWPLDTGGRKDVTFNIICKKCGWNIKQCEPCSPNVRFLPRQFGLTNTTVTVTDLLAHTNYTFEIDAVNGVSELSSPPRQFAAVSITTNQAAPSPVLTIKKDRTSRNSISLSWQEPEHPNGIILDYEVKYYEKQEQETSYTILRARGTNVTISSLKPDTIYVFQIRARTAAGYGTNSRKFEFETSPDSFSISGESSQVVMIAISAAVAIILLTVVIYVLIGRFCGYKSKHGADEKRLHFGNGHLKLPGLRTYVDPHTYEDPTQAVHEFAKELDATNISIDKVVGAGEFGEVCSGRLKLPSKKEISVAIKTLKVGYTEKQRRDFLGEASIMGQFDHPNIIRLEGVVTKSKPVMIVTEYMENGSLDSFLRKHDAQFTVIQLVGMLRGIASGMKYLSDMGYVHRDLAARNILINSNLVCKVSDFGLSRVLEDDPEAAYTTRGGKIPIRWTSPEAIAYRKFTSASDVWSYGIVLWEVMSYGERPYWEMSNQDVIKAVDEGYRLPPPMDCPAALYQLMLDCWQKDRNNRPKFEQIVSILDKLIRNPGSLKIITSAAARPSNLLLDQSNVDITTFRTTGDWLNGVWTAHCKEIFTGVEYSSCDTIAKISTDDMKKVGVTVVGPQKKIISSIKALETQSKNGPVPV

[17] = target: T2, Ephrin type-A receptor 3 (Homo sapiens); settings: at 1 µM
[18] = target: Ephrin type-A receptor 4 (Homo sapiens) (UniProt P54764); settings: at 0.1 µM
[19] = target: Ephrin type-A receptor 4 (Homo sapiens) (UniProt P54764); settings: at 1 µM
[20] = target: T3, Ephrin type-B receptor 2 (Homo sapiens) (UniProt P29323); settings: at 0.1 µM;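 note: reported as mean inhibition of EPHB2, from the GSK PKIS dataset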
T3 sequence (whole entry): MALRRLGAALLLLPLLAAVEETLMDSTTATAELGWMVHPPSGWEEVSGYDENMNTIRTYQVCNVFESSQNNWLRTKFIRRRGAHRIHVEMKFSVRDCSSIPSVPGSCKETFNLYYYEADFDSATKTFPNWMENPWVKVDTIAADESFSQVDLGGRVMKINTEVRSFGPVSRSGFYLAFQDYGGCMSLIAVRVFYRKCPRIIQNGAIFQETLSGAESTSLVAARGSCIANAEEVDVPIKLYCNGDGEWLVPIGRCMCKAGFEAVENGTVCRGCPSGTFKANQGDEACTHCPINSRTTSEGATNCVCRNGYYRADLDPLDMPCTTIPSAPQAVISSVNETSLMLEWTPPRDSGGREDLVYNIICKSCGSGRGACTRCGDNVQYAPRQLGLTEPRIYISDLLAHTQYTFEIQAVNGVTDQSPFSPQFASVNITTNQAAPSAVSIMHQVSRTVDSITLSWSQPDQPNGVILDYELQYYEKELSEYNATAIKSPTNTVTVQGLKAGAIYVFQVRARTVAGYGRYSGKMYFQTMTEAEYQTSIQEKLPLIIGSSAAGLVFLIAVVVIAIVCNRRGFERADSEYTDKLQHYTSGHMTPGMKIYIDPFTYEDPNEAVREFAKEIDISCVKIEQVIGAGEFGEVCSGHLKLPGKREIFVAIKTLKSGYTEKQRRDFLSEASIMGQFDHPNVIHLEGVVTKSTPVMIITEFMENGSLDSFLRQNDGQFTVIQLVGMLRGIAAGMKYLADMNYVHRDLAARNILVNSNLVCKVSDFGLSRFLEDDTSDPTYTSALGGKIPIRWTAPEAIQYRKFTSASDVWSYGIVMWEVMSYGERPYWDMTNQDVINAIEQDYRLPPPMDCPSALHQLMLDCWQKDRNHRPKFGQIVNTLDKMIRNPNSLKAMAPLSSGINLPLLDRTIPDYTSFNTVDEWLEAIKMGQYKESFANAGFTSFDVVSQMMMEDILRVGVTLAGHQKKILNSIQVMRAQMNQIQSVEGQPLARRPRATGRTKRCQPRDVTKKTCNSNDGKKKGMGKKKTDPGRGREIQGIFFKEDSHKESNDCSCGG

Chain of Epidermal growth factor receptor (Homo sapiens), P00533 [L861Q] (P00533 whole entry L861Q): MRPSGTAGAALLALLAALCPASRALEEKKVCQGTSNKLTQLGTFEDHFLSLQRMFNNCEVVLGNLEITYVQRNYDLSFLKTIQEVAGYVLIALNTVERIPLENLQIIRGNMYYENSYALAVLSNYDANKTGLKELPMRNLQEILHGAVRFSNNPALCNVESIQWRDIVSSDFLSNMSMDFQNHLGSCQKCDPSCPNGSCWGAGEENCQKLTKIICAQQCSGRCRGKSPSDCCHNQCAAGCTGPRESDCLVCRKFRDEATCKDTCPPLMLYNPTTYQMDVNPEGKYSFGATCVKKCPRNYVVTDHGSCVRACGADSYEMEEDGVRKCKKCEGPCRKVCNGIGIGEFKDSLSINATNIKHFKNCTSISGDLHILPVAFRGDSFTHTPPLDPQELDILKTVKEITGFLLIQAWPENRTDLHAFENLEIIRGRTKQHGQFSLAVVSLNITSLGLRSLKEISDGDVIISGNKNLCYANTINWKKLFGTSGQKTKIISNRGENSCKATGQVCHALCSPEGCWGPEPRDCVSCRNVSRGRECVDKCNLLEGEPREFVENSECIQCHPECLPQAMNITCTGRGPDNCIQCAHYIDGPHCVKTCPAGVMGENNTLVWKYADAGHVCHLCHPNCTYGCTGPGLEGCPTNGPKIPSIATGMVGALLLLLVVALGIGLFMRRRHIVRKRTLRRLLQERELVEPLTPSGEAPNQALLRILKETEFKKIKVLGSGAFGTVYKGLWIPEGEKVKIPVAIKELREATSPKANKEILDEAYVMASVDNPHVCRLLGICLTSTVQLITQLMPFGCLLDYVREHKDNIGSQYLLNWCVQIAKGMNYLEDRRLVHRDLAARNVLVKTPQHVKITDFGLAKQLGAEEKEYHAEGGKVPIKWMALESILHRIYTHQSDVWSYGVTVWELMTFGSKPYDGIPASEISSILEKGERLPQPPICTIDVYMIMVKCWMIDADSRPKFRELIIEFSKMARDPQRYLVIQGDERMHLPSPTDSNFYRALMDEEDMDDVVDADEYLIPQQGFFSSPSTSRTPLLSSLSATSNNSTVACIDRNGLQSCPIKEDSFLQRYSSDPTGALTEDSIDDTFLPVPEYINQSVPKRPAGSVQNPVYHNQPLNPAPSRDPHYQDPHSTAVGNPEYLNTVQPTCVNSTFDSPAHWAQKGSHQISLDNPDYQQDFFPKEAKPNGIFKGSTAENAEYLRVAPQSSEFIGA
Chain of Epidermal growth factor receptor (Homo sapiens), P00533 [T790M] (P00533 whole entry T790M): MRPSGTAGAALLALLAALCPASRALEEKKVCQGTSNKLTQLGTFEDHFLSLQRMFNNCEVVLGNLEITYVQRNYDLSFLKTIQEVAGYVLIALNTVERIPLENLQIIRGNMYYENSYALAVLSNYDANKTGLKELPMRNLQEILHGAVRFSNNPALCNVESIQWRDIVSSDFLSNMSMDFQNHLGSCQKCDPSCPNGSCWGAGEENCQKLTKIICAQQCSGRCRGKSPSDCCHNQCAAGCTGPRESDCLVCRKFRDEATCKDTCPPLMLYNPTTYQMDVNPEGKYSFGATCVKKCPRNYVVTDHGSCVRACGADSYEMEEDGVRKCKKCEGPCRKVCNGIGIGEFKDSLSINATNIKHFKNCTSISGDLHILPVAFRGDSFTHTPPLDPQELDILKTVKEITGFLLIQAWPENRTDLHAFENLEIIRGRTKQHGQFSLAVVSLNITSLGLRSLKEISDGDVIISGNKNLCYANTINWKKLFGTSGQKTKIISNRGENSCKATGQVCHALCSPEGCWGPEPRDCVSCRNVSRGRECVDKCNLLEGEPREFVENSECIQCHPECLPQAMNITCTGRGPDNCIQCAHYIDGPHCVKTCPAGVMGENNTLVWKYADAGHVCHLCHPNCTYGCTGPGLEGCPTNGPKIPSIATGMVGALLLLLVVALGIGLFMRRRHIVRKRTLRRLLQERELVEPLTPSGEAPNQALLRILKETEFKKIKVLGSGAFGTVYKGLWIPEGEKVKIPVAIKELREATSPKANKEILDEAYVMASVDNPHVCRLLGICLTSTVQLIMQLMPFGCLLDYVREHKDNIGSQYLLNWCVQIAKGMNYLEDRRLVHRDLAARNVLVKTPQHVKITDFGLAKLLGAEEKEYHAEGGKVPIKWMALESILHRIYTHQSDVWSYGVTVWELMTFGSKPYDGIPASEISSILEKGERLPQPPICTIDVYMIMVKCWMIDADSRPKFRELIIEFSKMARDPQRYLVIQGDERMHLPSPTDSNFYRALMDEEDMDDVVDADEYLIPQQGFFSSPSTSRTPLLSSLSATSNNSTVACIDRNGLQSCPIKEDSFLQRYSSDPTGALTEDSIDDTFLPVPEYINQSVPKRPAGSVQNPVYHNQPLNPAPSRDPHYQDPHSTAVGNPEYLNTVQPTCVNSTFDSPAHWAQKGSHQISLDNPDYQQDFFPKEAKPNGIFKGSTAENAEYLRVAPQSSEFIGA
Chain of Tyrosine-protein kinase CSK (Homo sapiens) (P41240 2-450 limits assumed): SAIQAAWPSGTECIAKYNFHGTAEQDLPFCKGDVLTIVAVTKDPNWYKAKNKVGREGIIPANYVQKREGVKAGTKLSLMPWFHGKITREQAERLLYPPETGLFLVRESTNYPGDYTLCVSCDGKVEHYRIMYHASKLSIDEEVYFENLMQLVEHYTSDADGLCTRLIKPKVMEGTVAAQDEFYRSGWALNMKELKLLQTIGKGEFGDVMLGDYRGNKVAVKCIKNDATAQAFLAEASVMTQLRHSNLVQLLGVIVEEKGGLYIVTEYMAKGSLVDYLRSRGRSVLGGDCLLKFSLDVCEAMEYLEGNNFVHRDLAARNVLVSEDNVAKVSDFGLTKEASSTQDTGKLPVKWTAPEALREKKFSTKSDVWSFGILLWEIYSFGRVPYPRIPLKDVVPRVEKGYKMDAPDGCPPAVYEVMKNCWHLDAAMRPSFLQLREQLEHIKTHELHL
Chain of Epidermal growth factor receptor (Homo sapiens), P00533 [L858R] (P00533 whole entry L858R): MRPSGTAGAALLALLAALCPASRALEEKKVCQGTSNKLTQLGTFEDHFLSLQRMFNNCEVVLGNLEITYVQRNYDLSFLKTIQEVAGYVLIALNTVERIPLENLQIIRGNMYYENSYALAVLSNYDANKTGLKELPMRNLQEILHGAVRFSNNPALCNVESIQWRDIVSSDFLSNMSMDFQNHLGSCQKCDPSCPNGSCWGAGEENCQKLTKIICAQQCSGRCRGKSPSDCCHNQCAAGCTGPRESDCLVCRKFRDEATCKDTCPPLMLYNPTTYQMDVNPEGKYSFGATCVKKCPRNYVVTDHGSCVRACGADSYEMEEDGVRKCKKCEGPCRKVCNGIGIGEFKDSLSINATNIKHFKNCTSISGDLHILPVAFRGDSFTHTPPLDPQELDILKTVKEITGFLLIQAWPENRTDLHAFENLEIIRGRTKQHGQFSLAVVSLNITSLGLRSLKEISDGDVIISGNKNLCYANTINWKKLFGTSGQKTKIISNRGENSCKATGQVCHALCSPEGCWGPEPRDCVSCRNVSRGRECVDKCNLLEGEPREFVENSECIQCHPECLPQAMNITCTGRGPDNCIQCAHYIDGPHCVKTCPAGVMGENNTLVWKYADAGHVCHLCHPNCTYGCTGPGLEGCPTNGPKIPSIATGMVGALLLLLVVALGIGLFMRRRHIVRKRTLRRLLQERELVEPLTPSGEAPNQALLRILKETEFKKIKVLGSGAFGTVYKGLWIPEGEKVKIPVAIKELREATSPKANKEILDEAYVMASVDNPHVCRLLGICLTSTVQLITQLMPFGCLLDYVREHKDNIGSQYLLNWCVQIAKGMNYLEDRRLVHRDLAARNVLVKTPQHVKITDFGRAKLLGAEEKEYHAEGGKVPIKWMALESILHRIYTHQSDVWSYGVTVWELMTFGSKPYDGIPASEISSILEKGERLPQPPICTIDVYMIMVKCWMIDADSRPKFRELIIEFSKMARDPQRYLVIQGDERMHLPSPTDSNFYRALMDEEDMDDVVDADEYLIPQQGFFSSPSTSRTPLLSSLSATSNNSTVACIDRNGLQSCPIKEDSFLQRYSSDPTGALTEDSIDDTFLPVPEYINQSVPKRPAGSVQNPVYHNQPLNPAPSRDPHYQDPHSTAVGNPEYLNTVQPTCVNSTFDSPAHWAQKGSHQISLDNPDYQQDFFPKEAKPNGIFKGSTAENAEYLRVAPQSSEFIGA
Chain of Ephrin type-A receptor 4 (Homo sapiens) (P54764 whole entry): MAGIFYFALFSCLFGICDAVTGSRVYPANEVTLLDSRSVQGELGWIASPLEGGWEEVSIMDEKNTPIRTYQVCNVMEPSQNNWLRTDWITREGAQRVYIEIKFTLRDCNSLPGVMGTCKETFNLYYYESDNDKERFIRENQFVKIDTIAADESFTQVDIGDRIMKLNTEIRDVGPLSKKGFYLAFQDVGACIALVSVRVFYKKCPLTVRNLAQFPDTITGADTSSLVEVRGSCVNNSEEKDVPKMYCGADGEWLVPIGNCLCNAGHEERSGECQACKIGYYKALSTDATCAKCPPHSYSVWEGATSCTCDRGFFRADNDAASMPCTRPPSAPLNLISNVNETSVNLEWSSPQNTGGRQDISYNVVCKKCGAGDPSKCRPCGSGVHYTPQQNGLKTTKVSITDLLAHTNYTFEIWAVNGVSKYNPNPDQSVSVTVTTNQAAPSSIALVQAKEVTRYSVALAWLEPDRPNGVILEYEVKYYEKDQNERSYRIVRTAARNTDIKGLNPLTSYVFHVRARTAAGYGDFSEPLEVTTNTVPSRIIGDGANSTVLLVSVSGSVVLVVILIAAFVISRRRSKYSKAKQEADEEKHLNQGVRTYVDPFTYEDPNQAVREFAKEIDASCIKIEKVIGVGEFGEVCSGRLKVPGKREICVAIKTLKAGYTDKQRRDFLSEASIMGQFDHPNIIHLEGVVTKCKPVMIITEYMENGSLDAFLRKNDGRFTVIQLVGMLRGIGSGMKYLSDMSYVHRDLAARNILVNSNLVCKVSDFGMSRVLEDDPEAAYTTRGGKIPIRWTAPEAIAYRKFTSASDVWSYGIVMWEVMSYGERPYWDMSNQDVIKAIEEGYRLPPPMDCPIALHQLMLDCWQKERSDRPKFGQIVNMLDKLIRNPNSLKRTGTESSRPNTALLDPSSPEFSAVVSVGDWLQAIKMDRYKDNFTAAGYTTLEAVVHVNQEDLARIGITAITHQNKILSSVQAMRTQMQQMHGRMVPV

Row | SMILES | inhibition [1] [%] | inhibition [2] [%] | inhibition [3] [%] | inhibition [4] [%] | inhibition [5] [%] | inhibition [6] [%] | inhibition [7] [%] | inhibition [8] [%] | inhibition [9] [%] | inhibition [10] [%] | inhibition [11] [%] | inhibition [12] [%] | inhibition [13] [%] | inhibition [14] [%] | inhibition [15] [%] | inhibition [16] [%] | inhibition [17] [%] | inhibition [18] [%] | inhibition [19] [%] | inhibition [20] [%]
1 | Fc1cccc(COc2ccc(Nc3ncnc4sc(-c5ccco5)cc34)cc2Cl)c1 | 2.56 | 3.86 | 4.41 | 71.9 | 81.9 | 15.2 | 54.8 | 30.2 | 51 | 1.83 | 3.73 | 0.58 | 3.48 | 2.14 | 1.92 | 3.15 | 4.97 | 7.43 | 9.74 | 9.21
2 | COc1cccc(-n2ncc3c(N/N=C/c4ccc(F)cc4)ncnc32)c1 | 11.4 | 1.69 | 4.36 | 0.53 | 7.92 | 11.6 | 34.9 | 5.16 | 12 | 1.96 | 3.89 | 1.74 | 1.29 | 4.28 | 5.62 | 4.05 | 4.06 | 7.96 | 15.7 | 5.53
3 | Clc1ccc(-c2nn3ncccc3c2-c2ccnc(Nc3ccccc3)n2)cc1 | 5.89 | 3 | 76.7 | 13.2 | 61.7 | 43.5 | 87.6 | 12 | 58.5 | 1.98 | 14.4 | 9.72 | 53.3 | -1.33 | 2.12 | 1.69 | 7.97 | 3.45 | 23.3 | 8.11
4 | Cc1ccc2c(-c3ccnc(Nc4ccccc4)n3)c(-c3ccc(F)cc3)nn2n1 | 14.5 | 31.2 | 83.3 | 47.1 | 78.4 | 85.8 | 97.4 | 51.8 | 87.8 | 8.63 | 51.1 | 33.7 | 81.9 | 6.42 | 15 | 9.53 | 18.1 | 11.5 | 52.1 | 24.9
5 | N#Cc1c(NC(=O)CN2CCOCC2)sc2c1CCCC2 | 3.68 | 2.2 | 2.97 | 0.55 | -0.79 | 3.01 | 4.14 | 3.34 | 3.29 | 3.11 | 4.76 | 2.42 | 4.77 | 1.79 | 1.43 | 5.54 | 6.42 | 7.58 | 13.1 | 8.79
6 | CCNC(=O)O[C@H]1CN[C@H](C#Cc2cc3ncnc(Nc4ccc(OCc5cccc(F)c5)c(Cl)c4)c3s2)C1 | 7.41 | 2.66 | 1.39 | 86.6 | 98 | 32.5 | 81 | 37.6 | 67 | 2.9 | 10.6 | 2.62 | 4.48 | 3.3 | 2.25 | 6.99 | 4.34 | 8.98 | 6.16 | 8.39
